± gives the standard deviation.

For the test, the system named is OVCAR-3-derived ovarian cancer stem-like cells (spheroids). Briefly: cell growth relative to untreated control; higher = more growth (less inhibition). As to conditions: 2.29 µM; 96 h. The procedure, abridged:
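OVCAR-3 spheroid-derived stem-like cells were trypsin-dissociated, seeded at 50,000 cells/mL in stem cell medium in ultra-low attachment 96-well plates and preincubated 24 h. Compounds were then added at 2.29 uM for 96 h at 37°C, 5% CO2, in 4 replicate wells. Viability was read as TOX8 resazurin fluorescence (ex 560/em 590 nm) after 4 h. Percent growth was calculated relative to untreated wells after blank subtraction and Grubbs outlier removal.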
Take `[N-]=[N+]=Nc1ccc2c(c1)Sc1ccccc1N2CCCCN1CCN(Cc2ccc(C(=O)c3ccccc3)cc2)CC1`: the cell growth is 95.1 ± 13%. Compound `CCN(CC)CCOc1ccc(C(O)(Cc2ccc(OC)cc2)c2ccccc2)cc1` (centres undefined) showed a cell growth of 118 ± 40%. The value for `CC1=CC(=O)c2ccccc2C1=O` was 89.6 ± 9.4%; that for `COc1ccc2cc1Oc1ccc(cc1)CC1c3cc(c(OC)cc3CCN1C)Oc1c(OC)c(OC)cc3c1C(C2)N(C)CC3` (centres undefined) was 88.5 ± 18%. Then `N[C@H](C(=O)O)[C@@H]1CC(Cl)=NO1`, with 85.3 ± 21%. The value for `CCN(CC)C(=S)S` was 61.6 ± 19%; that for `Nc1nc(N)c(N=Nc2ccccc2)c(=O)[nH]1` was 84.4 ± 21%; that for `Oc1[nH]c2ccccc2c1N=Nc1c(F)c(F)c(F)c(F)c1F` was 100 ± 13%. On to `CCc1cccc(CC)c1NC(=O)C(C#N)C1=C(Cl)C(=O)c2ccccc2C1=O` (centres undefined), for which the cell growth was 70.3 ± 31%. The value for `CCc1cccc(C(C)C)c1NC(=O)/C(=N\NC(N)=O)C(C(=O)OC)c1cnc2ccccc2n1` (centres undefined) was 71.4 ± 14%.

`COc1cc2c3c(n(C)c(=O)c2cc1OC)-c1cc2c(cc1C3=O)OCO2` gave a cell growth of 101 ± 38%. For the compound `Cc1cc(O)c(C(C)C)cc1C1(c2cc(C(C)C)c(O)cc2C)OC(=O)c2ccccc21`, the cell growth came to 104 ± 32%. `BrCCC[P+](c1ccccc1)(c1ccccc1)c1ccccc1` had a cell growth of 42.9 ± 7.3%.

With `COc1ccc(/C=C/c2cc(O)cc(O[C@@H]3O[C@H](CO)[C@@H](O)[C@H](O)[C@H]3O)c2)cc1O`, the cell growth worked out at 106 ± 26%. As for `COc1cc(/C=C2\S/C(=N/Nc3nc(-c4ccc(Br)cc4)cs3)NC2=O)cc(OC)c1OC`, the cell growth is 91.9 ± 19%. The value for `NCCCNCCCCNCCCN` was 141 ± 34%; that for `COc1cc2c(c(OC)c1OC)-c1ccc(OC)c(=O)cc1[C@@H](NC(=O)c1ccccc1)CC2` was 30.8 ± 5.6%; that for `O=C(CC1(O)C(=O)Nc2c(Cl)cc(Cl)cc21)c1cccc([N+](=O)[O-])c1` (centres undefined) was 88.1 ± 30%. Then `C[n+]1c(-c2ccc(/C=C/C=N/NC(=O)c3ccc(C(=O)N/N=C/C=C/c4ccc(-c5cn6ccccc6[n+]5C)cc4)cc3)cc2)cn2ccccc21`, with 138 ± 18%. Regarding `COC(=O)c1ccc(=O)c2nc3/c(=C/O)c(O)cc(=O)c3[nH]c12`, the cell growth came out at 109 ± 44%. Then `O=C1c2ccccc2C(=O)c2nc(-c3ccccc3)c(-c3ccccc3)nc21`, with 137 ± 51%; and `O=Nc1ccc(O)c2ncccc12`, with 82 ± 25%; and `C=C1CC[C@@H]2[C@](C)(CO)[C@H](O)CC[C@@]2(C)[C@@H]1C/C=C1/C(=O)OC[C@H]1O`, with 119 ± 38%. For the compound `COC1=CC(=O)c2c(ccc3ncnc(N)c23)C1=O`, the cell growth came to 79.1 ± 20%. Regarding `O=[N+]([O-])c1cccc2c(N=Nc3ccc4ccccc4c3O)c(O)cc(S(=O)(=O)O)c12`, the cell growth turned out to be 74.2 ± 40%. Consider `O=C1Oc2ccccc2C1C/C(=N\Nc1ccccc1)c1ccccc1O` (centres undefined), for which the cell growth was found to be 158 ± 100%. Then `CCN1C=C/C(=C\C=C\c2cc[n+](CC)c3ccccc23)c2ccccc21`, with 22.2 ± 4.2%. Take `COc1ccc(-c2cc(=O)c3c(O)cc(O)cc3o2)cc1OC`: the cell growth was 4.9 ± 3.4%. The value for `CO[C@@H]1[C@@H](OC(=O)c2ccc(C)[nH]2)[C@@H](O)[C@H](Oc2ccc3c(O)c(NC(=O)c4c[nH]c(C(=O)Nc5c(O)c6ccc(O[C@@H]7OC(C)(C)[C@H](OC)[C@@H](OC(=O)c8ccc(C)[nH]8)[C@H]7O)c(C)c6oc5=O)c4C)c(=O)oc3c2C)OC1(C)C` was 100 ± 22%; that for `CC(=O)O[C@]1(C(C)=O)CC[C@H]2[C@@H]3C[C@H](C)C4=CC(=O)C=C[C@]4(C)[C@@]3(F)[C@@H](O)C[C@@]21C` was 130 ± 81%. `Nc1ccc2cc3ccc(N)cc3nc2c1` yielded a cell growth of 25.8 ± 6.4%. The value for `C/C(=N\NC(=S)N1CCN(C2CCCCCC2)CC1)c1ccccn1` was 14.7 ± 7.5%; that for `COc1nc(C(Cl)(Cl)Cl)c(Cl)c(OC)c1Cl` was 112 ± 17%.

`O=C1C(Br)=C(Br)C(=O)c2ccccc21` gave a cell growth of 3.3 ± 4%. `Nc1ccc2c(c1)CN1C(=O)c3ccccc3C1=N2` yielded a cell growth of 72.9 ± 5.6%. On to `CCCCCCCCCCCCCCCCCCOCC(COP(=O)([O-])OCC[N+](C)(C)C)OC` (centres undefined), for which the cell growth turned out to be 93 ± 25%. `CCNC(=O)OCc1c(COC(=O)NCC)c(-c2ccc(Cl)c(Cl)c2)n2c1CCC2`: the cell growth turned out to be 74.1 ± 12%.

The compound `CN(CO)c1nc(N(C)CO)nc(N(C)CO)n1` returned a cell growth of 83.5 ± 18%.

`O=[n+]1c2c(n([O-])c3ccccc31)-c1cccc3cccc-2c13` gave a cell growth of 92 ± 21%.

These data come from the supplement of paper PMC3484114.
